Key:
Assay in all cases: pooled miR-30 sensor sort-seq; sequence = guide strand
Details in all cases: shRNA
CHD2 = target: CHD2
CHCHD8 = target: CHCHD8
CHEK1 = target: CHEK1
CHI3L1 = target: CHI3L1
CLDN16 = target: CLDN16
CIRBP = target: CIRBP
CLCN5 = target: CLCN5
Also: reference of the scale not given here.

Sequence: TTCAACAAGTAATCCGCTCGGG
- sensor-assay potency score (higher = more potent) (CHD2): 0.35

Sequence: TCATCGTCTTTCTTCACCCGTT
- sensor-assay potency score (higher = more potent) (CHCHD8): -0.24

Sequence: TTATAAGCCTTGATGAACCTTC
- sensor-assay potency score (higher = more potent) (CHD2): 0.197

Sequence: TTCAGGAACTACTATTTGCAGT
- sensor-assay potency score (higher = more potent) (CHEK1): -0.581

Sequence: TATCTTGGCAATGTCATAGCTG
- sensor-assay potency score (higher = more potent) (CHI3L1): 0.682

Sequence: TTCATTTCCTTGATTAGGGTGG
- sensor-assay potency score (higher = more potent) (CHI3L1): 0.13

Sequence: TCTGCAGTAATCATCAACGCTC
- sensor-assay potency score (higher = more potent) (CLDN16): -0.0383

Sequence: TGAGAAGACCTGCTCCAGCGAC
- sensor-assay potency score (higher = more potent) (CIRBP): -1.23

Sequence: TTCCACAGTCATACTGTCCTGA
- sensor-assay potency score (higher = more potent) (CLCN5): 0.719

Sequence: TTAAGTCTGTCATCCAATGAGC
- sensor-assay potency score (higher = more potent) (CLCN5): -1.29

Sequence: TTTATTGGTAATCTCTCGGTGC
- sensor-assay potency score (higher = more potent) (CLCN5): 0.182

Sequence: TTGATAACCAGAGTCCACTTAC
- sensor-assay potency score (higher = more potent) (CLCN5): -0.327

Sequence: TGTCTGACGACTTGCCTGCCTG
- sensor-assay potency score (higher = more potent) (CIRBP): -1.09

Sequence: TTGAGGGGAAAATAGTAGCTGA
- sensor-assay potency score (higher = more potent) (CLCN5): -0.729

Sequence: TCTTATGAGCAAACTCTTCTTT
- sensor-assay potency score (higher = more potent) (CLCN5): -0.0775

Sequence: TACATTTTGGCCGTCTCTGTGC
- sensor-assay potency score (higher = more potent) (CLDN16): -0.539

Sequence: TACTTTGAGAAGACCTGCTCCA
- sensor-assay potency score (higher = more potent) (CIRBP): 0.53

Sequence: TAGCTGACCTCTTCAAGGCTGA
- sensor-assay potency score (higher = more potent) (CLCN5): -0.234

Sequence: AATATCTGCAGTAATCATCAAC
- sensor-assay potency score (higher = more potent) (CLDN16): -0.661

Sequence: TTTGCTTGTGTTGAAACGGTTC
- sensor-assay potency score (higher = more potent) (CLCN5): -0.272

Sequence: TGTCGTAACTGTCTCTGTAGGA
- sensor-assay potency score (higher = more potent) (CIRBP): 0.291

Sequence: TTTCATCACATCCATTGCCAGG
- sensor-assay potency score (higher = more potent) (CLCN5): -1.34

Sequence: TAGCGTCGTCAATGTTCTCAAA
- sensor-assay potency score (higher = more potent) (CIRBP): -1.03

Sequence: TAGAATATCTGCAGTAATCATC
- sensor-assay potency score (higher = more potent) (CLDN16): -0.742

Sequence: TATAGTAATGACAATTTTCAGT
- sensor-assay potency score (higher = more potent) (CLCN5): -0.57

Sequence: TATAACAGGATACTTGCCCAAC
- sensor-assay potency score (higher = more potent) (CLCN5): -1.3

Sequence: AAGAATAATACAAACAGGCTGT
- sensor-assay potency score (higher = more potent) (CLDN16): 0.277

Sequence: TTTGTGACGCATTCCCACCAGA
- sensor-assay potency score (higher = more potent) (CLDN16): -0.822

Sequence: TGCTATAGCACCAACAGCCATG
- sensor-assay potency score (higher = more potent) (CLCN5): -1.3

Sequence: TATATGCTTTAACACATCCTTT
- sensor-assay potency score (higher = more potent) (CLCN5): -1.04
